About 5,700 (36%) of roughly 16,000 compounds were called active. Roughly 24% stayed inconclusive and do not appear here. Calls come from the whole dose curve; as a rule, active = well fitted curve in the direction sought with a large enough effect; inconclusive = small, poorly fitted or top-dose-only effect, or effect the other way; inactive = no such curve, though single readings can be large or run the other way. This is one part of the list.

Broadly, the AC50 is the concentration giving half of the maximal activity seen.
% is set by controls: 0 for no effect and ±100 for the full control effect.

In the assay the target is Cytochrome P450 1A2 (Homo sapiens) (UniProt P05177). Kind of assay: Cytochrome panel assay with activity outcomes. Conditions: recombinant CYP, pro-luciferin dealkylation, luminescence, p450-cyp1a2; series mostly up to 57.1 µM.
Sequence of Cytochrome P450 1A2 (Homo sapiens) (P05177 whole entry, looked up): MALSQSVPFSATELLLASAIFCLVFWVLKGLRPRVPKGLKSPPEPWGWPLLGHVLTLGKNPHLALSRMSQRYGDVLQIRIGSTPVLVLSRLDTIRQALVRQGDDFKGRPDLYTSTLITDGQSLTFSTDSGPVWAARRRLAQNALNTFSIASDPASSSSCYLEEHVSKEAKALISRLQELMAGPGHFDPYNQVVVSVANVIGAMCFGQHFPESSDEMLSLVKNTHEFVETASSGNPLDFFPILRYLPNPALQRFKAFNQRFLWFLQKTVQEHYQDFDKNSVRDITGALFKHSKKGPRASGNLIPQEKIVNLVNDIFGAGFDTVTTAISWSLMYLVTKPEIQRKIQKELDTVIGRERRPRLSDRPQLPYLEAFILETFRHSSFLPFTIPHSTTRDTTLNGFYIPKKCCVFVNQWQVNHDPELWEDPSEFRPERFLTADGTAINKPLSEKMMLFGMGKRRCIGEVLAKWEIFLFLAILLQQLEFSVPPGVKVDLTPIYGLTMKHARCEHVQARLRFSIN
In the case of `NC[C@@H]1O[C@H](C23CC4CC(CC(C4)C2)C3)Cc2c1ccc(O)c2O`, the AC50 entry was “inactive”. On the same count and under the same terms, then `Cc1ccccc1Oc1ncnc2sccc12`, with 12.6 µM (active); and `COC(=O)[C@@]1(Cc2ccc(OC)cc2)[C@@H]2C(=CC(=O)[C@H]2CC(=O)C(=O)N(C)C)CN1C(=O)c1ccccc1`, with “inactive”. Still for that read-out and setting: then `COc1ccc(-c2nc3cnc(N4CCN(C)CC4)nc3n(CCc3ccccc3)c2=O)cc1`, with “inactive”; and `CNc1cc(-c2ccccc2C(F)(F)F)ncn1`, with 15.8 µM (active); and `CCN(CC)CCCNC(=O)C1CCC(=O)N(c2ccc(OC)cc2)C1c1ccc(F)cc1` (stereo not given), with “inactive”. The same measure, in the same setting: then `O=C(O)CCC(=O)N1CCC[C@H]1C(=O)O`, with “inactive”.

For `COc1ccc(-c2csc(N3C(=N)SCC3=O)n2)cc1`, the AC50 was 0.631 µM (active). Same read-out and setting: then `COCCCN=CC1=C(O)CC(C)(C)CC1=O`, with “inactive”. As for `CCCN[C@@H](C)C(=O)Nc1ccccc1C`, the AC50 entry is “inactive”. Still for that read-out and setting: the result for `CC(C)C(=O)Nc1ccc(NC(=O)c2cccnc2)cn1` reads “inactive”. Take `COc1ccc(O[C@H]2C=C[C@@H](c3ccccc3)O[C@H]2COC(=O)CC/C(C)=N/O[C@@H]2O[C@H](COC(C)=O)[C@H](OC(C)=O)[C@H](OC(C)=O)[C@H]2OC(C)=O)cc1`: the activity, negative = inhibition is 7.86% [at 11.4 µM] (inactive). On to `Cc1cc(N2CCN(c3nc4ccccc4s3)CC2)n2ncnc2n1`, for which the AC50 is 15.8 µM (active).

As to `CC(C)(C)c1ccc(OC(=O)Cn2c(C(F)(F)F)nc3ccccc32)cc1`, the AC50 entry was “inactive”.

For the compound `CN1CCC(N(C)C(=O)CCc2nc3ccccc3c(=O)[nH]2)CC1`, the AC50 result was “inactive”.

Turning to `COCc1nnc(NC(=O)CC(c2ccccc2)c2ccccc2)s1`, the AC50 entry was “inactive”. Still for that read-out and setting: then `C=CCc1cc(C=O)cc(OC)c1OCc1ccc(Cl)cc1`, with 1.12 µM (active); and `Cc1cc(=O)[nH]c2ccccc12`, with 15.8 µM (active).

`Cc1ccc(S(=O)(=O)/C(C#N)=C/c2c(N3CC(C)OC(C)C3)nc3ccccn3c2=O)cc1` (stereo not given): the AC50 entry was “inactive”.

As to `O=C(Oc1ccccc1)N1CCC2(CC1)CCN(c1ccncc1)CC2`, the AC50 entry is “inactive”. Still for that read-out and setting: then `CCOC(=O)N/N=C\c1ccc([N+](=O)[O-])o1`, with 12.6 µM (active); and `FC(F)(F)c1ccccc1-c1nc(Nc2ccncc2)c2ccccc2n1`, with 10 µM (active). Same read-out and setting: then `CC(=O)OCC1=C(C(=O)O)N2C(=O)[C@@H](NC(=O)CSc3ccncc3)[C@@H]2SC1`, with “inactive”; and `C=CCn1c(-c2cccn(Cc3ccccc3)c2=O)n[nH]c1=S`, with “inactive”.

For `COCCCNC(=O)c1c(NC(=O)c2cccs2)sc2c1CCCC2`, the AC50 was 0.251 µM (active).

Turning to `CCc1c(C)sc(NC(=O)OC)c1C(N)=O`, the AC50 is 8.91 µM (active).

On to `COc1cc2c(cc1OC)-c1cc3ccc(OC)c(OC)c3c[n+]1CC2`, for which the activity, negative = inhibition is -11.4% [at 25.6 µM] (inactive). As for `O=C(Nc1cccc(F)c1)N1CC[C@@]2(CCCN(C(=O)c3cnccn3)C2)C1`, the AC50 result is “inactive”. Turning to `COc1c(O)cc2c(c1O)[C@@H]1O[C@@H](CO)[C@@H](O)[C@@H](O)[C@@H]1OC2=O`, the activity, negative = inhibition is -3.97% [at 25.6 µM] (inactive). Turning to `Cc1ccc(NC(=O)/C(=C\c2cccc([N+](=O)[O-])c2)NC(=O)c2cccs2)cc1`, the AC50 entry is “inactive”. For the compound `O=C(N/N=C\c1cn(-c2ccccc2)nc1-c1ccccc1)c1ccc(Br)o1`, the AC50 was 3.55 µM (active). The same measure, in the same setting: the result for `CC(=O)Nc1ccc(-c2cc(-c3ccc(NC(C)=O)cc3)nc(-c3ccccc3)n2)cc1` reads “inactive”; that for `COc1ccc(Oc2ncc3ncc(=O)n(C4CC4)c3n2)cc1`, 5.01 µM (active). `Nc1nnc(C(c2ccccc2)c2ccccc2)s1`: the AC50 entry was “inactive”. The same measure, in the same setting: then `COc1cccc(-c2csc(N3CCN(C(=S)Nc4ccccc4)CC3)n2)c1`, with 3.16 µM (active); and `CC(C)N(CCNC(=O)C1CCC(=O)N1Cc1ccc(F)cc1)Cc1ccccc1` (stereo not given), with “inactive”; and `O=S(Cc1ccccc1)CC(O)(c1ccccc1)c1ccccc1` (stereo not given), with “inactive”. On the same count and under the same terms, then `CN(C)Cc1ccccc1-c1cc(N(C)Cc2ccco2)ncn1`, with 15.8 µM (active); and `CSC(N)=NCCC[C@@H](N)C(=O)O`, with “inactive”; and `O=S(=O)(c1ccccc1)N1CCC2(CCN(Cc3nccs3)CC2)CC1`, with “inactive”. Turning to `O=c1c(-c2cccs2)nc2cnc(N3CCNCC3)nc2n1C1CC1`, the AC50 was 2 µM (active).

Take `Cc1ccc(-c2n[nH]c(=S)n2/N=C/c2cccn2C)cc1`: the AC50 is 3.55 µM (active). Same read-out and setting: then `Cc1cccc2cc(=O)[nH]c(C)c12`, with 14.1 µM (active); and `COC(=O)c1sccc1-c1ccc(C(=O)Nc2cccc(Cl)c2)o1`, with 1.41 µM (active). The same measure, in the same setting: the result for `Fc1ccc(SCCc2ccncc2)cc1` reads 0.562 µM (active); that for `CCN1CCN(CCC(=O)Nc2cccc(OC)c2)CC1`, “inactive”; that for `O=C(NNC(=S)Nc1ccccc1)c1ccco1`, “inactive”. The same measure, in the same setting: then `O=C(c1cnccn1)N1CCC2(CC1)CN(Cc1nccs1)C2`, with “inactive”; and `Cc1ccc(NC(=O)c2sc3ccccc3c2Cl)nc1`, with 2.51 µM (active); and `COc1ccc(Cc2nnc(NC(=O)Cn3cnc4c3c(=O)n(C)c(=O)n4C)s2)cc1OC`, with “inactive”. As for `NCS(=O)(=O)O`, the activity, negative = inhibition was -5.62% [at 2.29 µM] (inactive).

On to `Nc1ccc(N=Nc2c(S(=O)(=O)O)cc3ccccc3c2S(=O)(=O)O)cc1`, for which the activity, negative = inhibition was -20.9% [at 2.29 µM] (inactive).

For `COc1ccccc1S(=O)(=O)Nc1ccc(-c2nnc3n2CCCCC3)cc1`, the AC50 result is “inactive”. The same measure, in the same setting: then `COC(=O)c1cc(OC)c(OC)cc1NC(=S)N1CCCCC1`, with 1.58 µM (active). The same measure, in the same setting: the result for `Cc1noc(C)c1C(=O)OCC(=O)NC(c1ccccc1)c1ccccc1` reads “inactive”.

Source of the values: PubChem BioAssay AID1851 (National Center for Advancing Translational Sciences (NCATS), 2009).
